# Measurements as given in PubChem BioAssay AID434982 (The Scripps Research Institute Molecular Screening Center, 2010).
# Hit rate of the full screen: of about 15,000 compounds, about 60 (0.4%) were called active. This is one part of a sample in which actives are shown more often than they occur. Unmarked numbers belong to inactive results. Rule as the data show it: active = activation above about 2.2%; inactive = the rest.
# Assay: activates NOTCH signaling in reporter cells (AID 434982)
# Conditions: NOTCH signaling luciferase reporter cells, luminescence; at 2.5 µM; stronger effect = higher value
row,Structure (SMILES),activation
1,N#CCN1CCN(c2cccc(Cl)c2)CC1,0.33%
2,O=C1/C(=C\c2ccc3c(c2)OCO3)N2CCC1CC2,3.83% (active)
3,CNC(=O)O/N=C(\N)Cc1csc2ccc(Cl)cc12,0.88%
4,Cc1ccc(Oc2c(C)nc(-c3ccccc3)nc2OC(=O)N(C)C)cc1,0.1%
5,CN(C)CC1CCCCC1=O (stereo not given),0.24%
